# Test results taken from PubChem BioAssay (NCATS).
# Several values for one entry are separate records, joined by “and”; a condition that tells them apart may be missing. Equal values may be shown once. Activity calls are given as the source filed them. How the calls were made is not given here.
# Conditions: Ebola virus entry assay, blue channel fluorescence
Structure (SMILES),AC50,outcome
Fc1ccc(C(OCCN2CCN(CCCc3ccccc3)CC2)c2ccc(F)cc2)cc1,3.98 µM (active),
C=C(C)[C@H]1Cc2c(ccc3c2O[C@@H]2COc4cc(OC)c(OC)cc4[C@@H]2C3=O)O1,10 µM (active),
COC(=O)Nc1nc2ccc(C(=O)C3CC3)cc2[nH]1,8.91 µM (active),
COc1cc2c(N3CCN(C(=O)Nc4ccc(OC(C)C)cc4)CC3)ncnc2cc1OCCCN1CCCCC1,11.2 µM (active),
CN1CC[C@H](c2c(O)cc(O)c3c(=O)cc(-c4ccccc4Cl)oc23)[C@H](O)C1,,inactive
C#CCOC(C(=O)OCCN(C)C)(c1ccccc1)c1ccccc1,12.6 µM (active),
Oc1ccc(Cl)cc1Cc1ccccc1,20 µM (active),
O=c1c(O)c(-c2ccc(O)c(O)c2)oc2cc(O)cc(O)c12,,inactive
C[C@H]1O[C@@H](O[C@H]2[C@@H](O)C[C@H](O[C@H]3[C@@H](O)C[C@H](O[C@H]4CC[C@@]5(C)[C@H](CC[C@@H]6[C@@H]5CC[C@]5(C)[C@@H](C7=CC(=O)OC7)CC[C@]65O)C4)O[C@@H]3C)O[C@@H]2C)C[C@H](O)[C@@H]1O,1.41 µM (active),
NC(=Nc1ccccc1)Nc1ccccc1,3.16 µM (active),
COC(=O)Nc1nc2ccc(C(=O)c3cccs3)cc2[nH]1,0.708 µM (active),
O=c1[nH]c2ccccc2n1CCCN1CCC(n2c(=O)[nH]c3cc(Cl)ccc32)CC1,39.8 µM (active),
COc1cc([C@@H]2c3cc4c(cc3[C@H](O)[C@H]3COC(=O)[C@H]23)OCO4)cc(OC)c1OC,11.2 µM (active),
O=C1NCN(c2ccccc2)C12CCN(CC1COc3ccccc3O1)CC2 (configuration not stated),,inactive
CN1C(=S)CN=C(c2ccccc2)c2cc(Cl)ccc21,,inactive
Oc1cc(Cl)ccc1Oc1ccc(Cl)cc1Cl,15.8 µM (active),
CCC1(C2=NCCN2)Cc2ccccc2O1 (configuration not stated),,inactive
Clc1ccc(COC(Cn2ccnc2)c2ccc(Cl)cc2Cl)cc1 (configuration not stated),10 µM (active),
COc1ccc(C(=O)c2c(C)n(CCN3CCOCC3)c3ccccc23)cc1,39.8 µM (active),
COc1cccc2c1C(=O)c1c(O)c3c(c(O)c1C2=O)C[C@@](O)(C(=O)CO)C[C@@H]3O[C@H]1C[C@H](N)[C@H](O)[C@H](C)O1,15.8 µM (active),
c1ccc2c(c1)Nc1ccccc1S2,,inactive
O=c1oc2ccccc2c(O)c1C(CC(O)c1ccc(-c2ccc(Br)cc2)cc1)c1ccccc1 (configuration not stated),,inactive
Cn1c(CCCC(=O)O)nc2cc(N(CCCl)CCCl)ccc21,,inactive
CC(C)(C)CC(C)(C)c1ccc(O)cc1,20 µM (active),

# Conditions: Ebola virus entry assay, ratio channel
Structure (SMILES),AC50,outcome
Fc1ccc(C(OCCN2CCN(CCCc3ccccc3)CC2)c2ccc(F)cc2)cc1,2.82 µM (active),
C=C(C)[C@H]1Cc2c(ccc3c2O[C@@H]2COc4cc(OC)c(OC)cc4[C@@H]2C3=O)O1,8.91 µM (active),
COC(=O)Nc1nc2ccc(C(=O)C3CC3)cc2[nH]1,7.94 µM (active),
COc1cc2c(N3CCN(C(=O)Nc4ccc(OC(C)C)cc4)CC3)ncnc2cc1OCCCN1CCCCC1,10 µM (active),
CN1CC[C@H](c2c(O)cc(O)c3c(=O)cc(-c4ccccc4Cl)oc23)[C@H](O)C1,,inactive
C#CCOC(C(=O)OCCN(C)C)(c1ccccc1)c1ccccc1,14.1 µM (active),
Oc1ccc(Cl)cc1Cc1ccccc1,10 µM (active) and 14.1 µM (active),
C[C@H]1O[C@@H](O[C@H]2[C@@H](O)C[C@H](O[C@H]3[C@@H](O)C[C@H](O[C@H]4CC[C@@]5(C)[C@H](CC[C@@H]6[C@@H]5CC[C@]5(C)[C@@H](C7=CC(=O)OC7)CC[C@]65O)C4)O[C@@H]3C)O[C@@H]2C)C[C@H](O)[C@@H]1O,0.708 µM (active),
NC(=Nc1ccccc1)Nc1ccccc1,,inactive
COC(=O)Nc1nc2ccc(C(=O)c3cccs3)cc2[nH]1,0.708 µM (active),
O=c1[nH]c2ccccc2n1CCCN1CCC(n2c(=O)[nH]c3cc(Cl)ccc32)CC1,25.1 µM (active),
COc1cc([C@@H]2c3cc4c(cc3[C@H](O)[C@H]3COC(=O)[C@H]23)OCO4)cc(OC)c1OC,5.01 µM (active),
O=C1NCN(c2ccccc2)C12CCN(CC1COc3ccccc3O1)CC2 (configuration not stated),,inactive
CN1C(=S)CN=C(c2ccccc2)c2cc(Cl)ccc21,,inactive
Oc1cc(Cl)ccc1Oc1ccc(Cl)cc1Cl,7.08 µM (active) and 14.1 µM (active),
CCC1(C2=NCCN2)Cc2ccccc2O1 (configuration not stated),,inactive
Clc1ccc(COC(Cn2ccnc2)c2ccc(Cl)cc2Cl)cc1 (configuration not stated),3.55 µM (active),
COc1ccc(C(=O)c2c(C)n(CCN3CCOCC3)c3ccccc23)cc1,,inactive
COc1cccc2c1C(=O)c1c(O)c3c(c(O)c1C2=O)C[C@@](O)(C(=O)CO)C[C@@H]3O[C@H]1C[C@H](N)[C@H](O)[C@H](C)O1,14.1 µM (active),
c1ccc2c(c1)Nc1ccccc1S2,,inactive
O=c1oc2ccccc2c(O)c1C(CC(O)c1ccc(-c2ccc(Br)cc2)cc1)c1ccccc1 (configuration not stated),,inactive
Cn1c(CCCC(=O)O)nc2cc(N(CCCl)CCCl)ccc21,,inactive
CC(C)(C)CC(C)(C)c1ccc(O)cc1,17.8 µM (active) and 15.8 µM (active),
